Source: PubChem
RORgamma inh: inhibitors of mouse ROR gamma transcriptional activity; hit rate 5.4% among 310,000; Drosophila S2 Gal4-RORgamma UAS-luciferase reporter, 20 h; Potency, µM (titrated, usually from 53.6 µM), for inactives: at the highest dose activity change, negative = inhibition, hits mostly inhibitors; also: % is scaled to controls: 0 for no effect and ±100 for the full control effect; nearly all actives have a fitted effect of over 60% in size
Target sequence (P51450 whole entry, looked up, the tested form may be a part): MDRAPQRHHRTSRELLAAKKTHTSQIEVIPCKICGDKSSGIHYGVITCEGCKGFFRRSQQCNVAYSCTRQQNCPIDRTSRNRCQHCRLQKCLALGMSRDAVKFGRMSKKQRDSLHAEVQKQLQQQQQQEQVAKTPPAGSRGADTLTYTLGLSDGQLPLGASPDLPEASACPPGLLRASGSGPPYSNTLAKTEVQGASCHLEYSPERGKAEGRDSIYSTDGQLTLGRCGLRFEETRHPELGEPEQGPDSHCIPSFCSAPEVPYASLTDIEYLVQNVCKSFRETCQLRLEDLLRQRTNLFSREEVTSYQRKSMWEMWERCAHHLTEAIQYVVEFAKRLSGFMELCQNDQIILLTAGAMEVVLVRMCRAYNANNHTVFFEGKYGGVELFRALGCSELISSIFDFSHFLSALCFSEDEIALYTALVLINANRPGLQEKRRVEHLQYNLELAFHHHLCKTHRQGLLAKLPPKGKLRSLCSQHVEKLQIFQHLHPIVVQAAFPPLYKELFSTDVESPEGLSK
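Luminescence from a UAS-regulated Photinus luciferase reporter in stably transfected Drosophila Schneider cells is measured; decreased signal marks ROR gamma inhibition. Fusion expression is induced by 700 uM copper sulfate for 20 hr.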
KB-3-1 cytotox: kills parental KB-3-1 adenocarcinoma cells | KB-3-1 viability, CellTiter-Glo ATP luminescence, 72 h | AID 1347075 | hit rate 1.4% among 400,000 | Potency, µM (doses to about 46.1 µM), most hits filed as cytotoxic; also: % is scaled to controls: 0 for no effect and ±100 for the full control effect; nearly all actives have a fitted effect of over 60% in size
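72 h, 37 °C compound treatment of KB-3-1 parental cells; CellTiter-Glo added, 10 min, luminescence read. Data corrected against DMSO-only plates and normalized before curve fitting.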
VP16 counter: Gal4-VP16 reporter inhibition counter-screen. hit rate 3.5% among 310,000. Drosophila S2 Gal4-VP16 UAS-luciferase, luminescence, 20 h. Potency, µM (highest dose often 53.6 µM), inactives show at the top dose activity, negative = inhibition, hits mostly inhibitors. AID 2546;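 also: Gal4-VP16 expression switched on by copper sulfate through the metallothionein promoter; % is scaled to controls: 0 for no effect and ±100 for the full control effect; nearly all actives have a fitted effect of over 50% in size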
KB-V1 cytotox: KB-V1 MDR subline cytotoxicity; KB-V1 MDR cells viability, CellTiter-Glo, 72 h; Potency, µM (titrated, usually from 46.1 µM), hits mostly cytotoxic; hit rate 3.4% among 400,000; also: % is scaled to controls: 0 for no effect and ±100 for the full control effect; nearly all actives have a fitted effect of over 60% in size
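Compound-treated KB-V1 multidrug-resistant cells, 72 h, 37 degrees C; viability by CellTiter-Glo. Fitted qHTS curves give the values.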
MCF10A rerep: DNA re-replication induction in MCF 10a cells; MCF 10A DNA re-replication, Hoechst nuclear intensity, 48 h; AID 624296; Potency, µM (titrated, usually from 46.1 µM), inactives show at the top dose activity, positive = re-replication, actives largely listed as activators; hit rate 2.9% among 350,000; also: % of control where 0% means no effect; nearly all actives have a fitted effect of over 50% in size
SW480 rereplic: induces DNA re-replication in SW480 colon adenocarcinoma cells; SW480 DNA re-replication, Hoechst DNA content imaging, 48 h; Potency, µM (series often up to 46.1 µM), inactives show at the highest dose re-replication activation, most hits filed as activators; hit rate 1.8% among 340,000; AID 624297; also: % of control where 0% means no effect; nearly all actives have a fitted effect of over 55% in size
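250 cells/well; 23 nL cpd via pin tool; 48 hr, 37 C, 5% CO2; Hoechst 40 min; imager read of total nuclear intensity, ex 405/em 500-530 nm.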
Active calls of the source: *; i = inactive; u = inconclusive; x = no result shown; [ ] = another dose, or the depositor's remark. Sampled rows, rich in hits. Any-hit rate of the full collection: about 10%. Calls follow the shape of the dose curve; as a rule, active = well fitted curve in the direction sought with a large enough effect; inconclusive = small, poorly fitted or top-dose-only effect, or another doubt; inactive = no such curve, though single readings can be large; an effect the other way counts as inactive or inconclusive. Potency is read from the fitted curve at half-maximal effect.

SMILES	RORgamma inh	KB-3-1 cytotox	VP16 counter	KB-V1 cytotox	MCF10A rerep	SW480 rereplic
CCNC(=S)N(Cc1ccccc1)Cc1nc2ccccc2c(=O)[nH]1	6.3µM*	i	7.1µM*	21µM*	-1%	-38%
COC(=O)NNS(=O)(=O)c1ccc(C)cc1	4%	i	-11%	i	0%	26µM*
CN(C)c1ccc(C=Nc2cnc3ccccc3c2)cc1	x	i	x	i	x	x
O=C(Nc1ccccc1Br)N1CCN2CCCCC2C1 (stereo not drawn)	x	i	x	i	x	x
O=C(O)c1ccccc1-c1c2ccc(=O)cc-2oc2cc(O)ccc12	4%	x	2%	x	-2%	-4%
O=C1CCCc2c1nc(-c1ccc([N+](=O)[O-])cc1)n2O	-28%	i	-9%	i	23µM*	34%
CCN(CC)C(=O)c1cnn(-c2ccccc2)c1NC(=O)c1ccccc1F	u	i	-6%	4.6µM*	9%	-2%
CCCCNC(=O)c1[nH]c(C2CCNCC2)nc1-c1cccc(C(F)(F)F)c1	x	i	x	i	x	x
CCOC(=S)NC(=O)c1sc2ccccc2c1Cl	1.3µM*	i	5.6µM*	i	-7%	10%
O=C(NC1CCCCCCC1)c1cnccn1	u	i	14%	i	0%	-10%
O=S(=O)(c1ccccc1)N1CCN(Cc2ccccc2)c2ccccc21	x	i	x	18µM*	2%	1%
Cc1nc(N2CCN(C(=O)c3ccco3)CC2)c2c3c(sc2n1)CC(C)CC3 (stereo not drawn)	u	i	u	8.2µM*	u	-169%
COC(=O)c1ccccc1NC(=O)C1CC(=O)N(c2ccc(F)cc2)C1 (stereo not drawn)	-20%	i	11%	i	0%	-4%
COc1ccc(NC(=O)COC(=O)CNS(=O)(=O)c2ccccc2)cc1OC	25%	i	2%	i	-37%	5%
O=C(CSc1nc2nc(-c3cccs3)cc(C(F)(F)F)c2c(=O)[nH]1)Nc1c(F)c(F)c(F)c(F)c1F	25%	u	9%	i	u	-20%[1.84 µM]
CCc1ccccc1NC(=O)CN1C(=O)C2CCCN2c2ncc(Cl)cc21 (stereo not drawn)	21%	i	5%	15µM*	u	10%
Cc1cccc(NC(=O)CC2C(=O)NC3CCCCC3N2C(=O)c2ccccc2Cl)c1 (stereo not drawn)	-4%	i	5%	i	1%	-8%
Cc1[nH][nH]c(=O)c1C(c1c(C)[nH][nH]c1=O)c1cn(Cc2ccc(Cl)c(Cl)c2)c2ccccc12	-29%	23µM*	u	13µM*	u	9.2µM*
CCOC(=O)CC(NC(=O)CCc1c(C)nc2cc(-c3ccccc3)nn2c1C)c1ccc(C)cc1 (stereo not drawn)	x	i	x	i	x	x
COc1ccc(NC(=S)NC2CCCCC2)cn1	13µM*	i	u	i	-5%	0%
O=C(c1ccc(CS(=O)c2ccccc2Cl)o1)N1CCN(c2ccccn2)CC1 (stereo not drawn)	1%	7.3µM*	0%	u	14%	-2%
Nc1nc(N)c2cc(S(=O)(=O)c3ccc4ccccc4c3)ccc2n1	x	i	x	i	x	x
C=CCn1cccc(/C=C/C(=O)c2ccc(C(C)(C)C)cc2)c1=S	u	i	u	u	13µM*	u
CCOc1ccc2ncc3c(-c4cccc(OC)c4)nn(-c4ccccc4)c3c2c1	x	i	x	i	x	x
CCOc1ccc(CN2CCc3nc(Nc4ccc5c(c4)OCCO5)ncc3C2)cc1	x	i	x	i	x	x
SMILES	RORgamma inh	KB-3-1 cytotox	VP16 counter	KB-V1 cytotox	MCF10A rerep	SW480 rereplic
Cc1ccc(NS(=O)(=O)c2ccc(NC(=O)c3ccccc3C(=O)O)cc2)c(C)c1	x	i	x	i	2%	-11%
Cc1cc(C(=O)CCl)c(C)n1-c1c(C)n(C)n(-c2ccccc2)c1=O	u	u	u	u	5.2µM*	21µM*
CCCCNC(=O)CNC(=S)N(Cc1ccccc1F)C1CCCCC1	13µM*	i	-15%	u	2%	u
O=C(Nc1ccc(Cl)cn1)c1cccc2ccccc12	0%	u	-9%	u	u	u
Cc1ccc(C(=O)N/N=C2\SCC(=O)N2c2cc(C)ccc2C)cc1	u	i	13µM*	i	-1%	-3%
CCCCCCCC(=O)N/N=C/c1ccc([N+](=O)[O-])o1	-22%	i	u	u	u	u
CCCCn1c(N)c(N(CC)C(=O)c2ccc(-c3ccc(Cl)cc3)o2)c(=O)[nH]c1=O	x	i	x	u	3%	23%
CN1CCN(C(=S)NC(=O)c2ccc(C(C)(C)C)cc2)CC1	1.4µM*	i	2.5µM*	u	0%	2%
CC(=O)c1c(C)[nH]c(C(=O)COc2cc(C)cc(C)c2)c1C	13%	i	-16%	2.6µM*	21%	1%
O=C(c1cc(-c2ccccc2)on1)N1CCN(C(=O)c2ccco2)CC1	35%	i	19%	i	-8%	1%
CCCCCn1c(CN(C)Cc2ccccc2)nc2c1c(=O)n(C)c(=O)n2C	-6%	18µM*	-18%	2.3µM*	u	5%
O=C(O)c1ccc(-n2ncc(Cl)c(Cl)c2=O)cc1	x	i	x	u	x	x
N#CC1=C(N)SC2(CCCCC2)SC1c1ccccc1 (stereo not drawn)	6.3µM*	i	u	i	2%	4%
CCCCC#CC1C=CC(Oc2cc(OC)c(OC)c(OC)c2)C(COC(=O)OCC)O1 (stereo not drawn)	32%[10 µM]	x	-5%[10 µM]	x	x	x
C/C(=N\NC(=O)CSCc1ccc([N+](=O)[O-])cc1)c1ccccc1O	0.32µM*	i	2µM*	21µM*	0%	u
COc1ccc(NC(=O)C2CC(=O)N/C(=N/N=C/c3ccccc3)S2)cc1 (stereo not drawn)	-2%	i	5%	i	4%	4%
CCCCN(CC)CCCNC(=O)c1cc2c(=O)n(CC)c3ccccc3c2s1	-27%	u	-16%	i	u	u
S=C(Nc1cccc2ccccc12)Nc1cccc2ccccc12	x	i	x	i	5%	14%
COc1cccc(C2CC(c3cccs3)=NN2C(=O)CSc2nc3ccccc3s2)c1OC (stereo not drawn)	-1%	u	2%	12µM*	u	u
CC1CCCCC1NC(=S)NC(=O)c1cccs1 (stereo not drawn)	1.6µM*	i	13µM*	i	8%	0%
